# Measurements as given in PubChem BioAssay (Tox21).
# Results filed as inconclusive are left out. A call without a number means that no potency is given here. Active and inactive are the calls of the source. The call rests on the fitted dose curve; in most records, active means well fitted cell-killing curve with a large enough effect in the repeat runs; inconclusive means weak or mixed curves, or effect the other way; inactive means flat fitted curve, though single readings scatter.
# Assay: qHTS RealTime-Glo MT Cell Viability Assay in HEK293 cells - 8 hour (AID 1224887); further: nearly all actives have a fitted effect of over 50% in size
# Settings: RealTime-Glo luminescence; series mostly up to 76.8 µM
# Description: U.S. Tox21 Program National Center for Advancing Translational Sciences [NCATS] NIH Chemical Genomics Center [NCGC] U.S. Environmental Protection Agency [EPA] National Institutes of Environmental Health Sciences [NIEHS] National Toxicology Program [NTP] U.S. Food and Drug Administration [FDA] Tox21 Assay Overview: Measure of cell viability is critical in the cell-base assay. Analysis of cell viability is necessary for the characterization of cell responses to cytotoxic drugs and environmental stress. A RealTime-Glo MT Cell Viability Assay to monitor cell viability in real time of continues cell culture during 40 hours of compound treatment was used to screen Tox21 10K library compounds in Hek293 cells. The RealTime-Glo MT Cell Viability Assay is a nonlytic, homogeneous, bioluminescent method to measure cell viability in real time using a simple, plate-based method. The assay involves adding NanoLuc luciferase and a cell-permeant prosubstrate to cells in culture. Viable cells reduce the proprietary prosubstrate to generate a substrate for NanoLuc luciferase. This substrate diffuses from cells into the surrounding culture medium, where it is rapidly used by the NanoLuc Enzyme to produce a luminescent signal. The signal correlates with the number of viable cells, making the assay well suited for cytotoxicity studies.
# Tox21 Assay Protocol Summary: The mixture of Hek293 cell suspension and reagents were dispensed at 600cells/6 ul/well in 1536-well tissue culture treated black solid bottom plates using a Multidrop dispenser. After the assay plates were incubated at a 37 C/5% CO2 incubator for 5 hours, 23 nL of compounds dissolved in DMSO, positive and negative controls was transferred to the assay plate by a pintool work station. The plates were incubated at 37 C for 40 hours. The luminescence intensity were measured at 0h, 8h, 16h, 24h, 32h and 40h time points using ViewLux plate reader during compound treatment.
# Potency means the concentration at half of the fitted maximal effect.
row,Structure (SMILES),Potency
1,O=C1C2CC=CCC2C(=O)N1SC(Cl)(Cl)Cl (stereo not given),27.1 µM (active)
2,CCN(CCO)CCn1c(Cc2ccccc2)nc2c1c(=O)n(C)c(=O)n2C,inactive
3,CCOC(=O)COc1ccc(Cl)cc1Cl,inactive
4,OCC(Cl)CCl (stereo not given),inactive
5,CNC(=O)Oc1cc(C)c(N(C)C)c(C)c1,inactive
6,CCOP(=O)(CN(CCO)CCO)OCC,inactive
7,CC(Cc1ccccc1)NCCCCl (stereo not given),inactive
8,Oc1ccc(Cc2ccc(O)cc2)cc1,inactive
9,CCCCCCCCBr,inactive
10,c1cncc([C@@H]2CCCCN2)c1,inactive
11,O=C(Cl)C(Cl)(Cl)Cl,inactive
12,CCCC(C)(COC(N)=O)COC(N)=O,inactive
13,ClCCCCCCCl,inactive
14,O=C1CCCCC1Cl (stereo not given),inactive
15,S=C=S,inactive
16,C=C1C[C@@H]2[C@H](CC[C@]3(C)C(=O)CC[C@@H]23)[C@@]2(C)C=CC(=O)C=C12,inactive
17,BrCc1ccc(Br)cc1,inactive
18,COP(=O)(OC)O/C(C)=C/C(=O)N(C)C,inactive
19,COC(=O)c1ccccc1CS(=O)(=O)NC(=O)Nc1nc(OC)cc(OC)n1,inactive
20,Cc1cccc2sc3nncn3c12,inactive

row,Structure (SMILES),Potency
1,BrCCc1ccccc1,inactive
2,C[C@H](N)C(=O)c1ccccc1,inactive
3,O=c1[nH]oc2c1CCNC2,inactive
4,CCN[C@H](C)Cc1cccc(C(F)(F)F)c1,inactive
5,CN1C(=O)COc2c(C(=O)NC3CN4CCC3CC4)cc(Cl)cc21 (stereo not given),inactive
6,CN(C)CCc1c[nH]c2cccc(OP(=O)(O)O)c12,inactive
7,CCCC(C)C1(CC)C(=O)N=C(S)NC1=O (stereo not given),inactive
8,C(COCC1CO1)OCC1CO1 (stereo not given),inactive
9,NC(=O)CS(=O)C(c1ccccc1)c1ccccc1 (stereo not given),inactive
10,COC[C@@H](NC(C)=O)C(=O)NCc1ccccc1,inactive
11,O=C(Cl)c1ccccc1,inactive
12,CCC(CC)(CNC(=O)CCCO)c1cccc(OC)c1,inactive
13,COc1cccc(C=O)c1,inactive
14,CC[C@H](N)c1ccccc1,inactive
15,C=C(Cl)CCl,inactive
16,Oc1ccc2c3c1O[C@H]1[C@@H](O)C=C[C@H]4[C@@H](C2)NCC[C@@]341,inactive
17,CN=CNc1ccc(C)cc1C,inactive
18,O=[N+]([O-])CCO,inactive
19,Clc1nc(Cl)nc(Nc2ccccc2Cl)n1,inactive
20,CC(C)(C1CCC(O)CC1)C1CCC(O)CC1 (stereo not given),inactive
